According to the supplement of paper PMC8728848:
This excerpt belongs to a sample that is enriched for the strongest signals.

Test system: Gal(a1-2)Gal
Assay: glycan array binding signal (z-score within array); higher = stronger binding
Details: glycan notation: IUPAC condensed, linker removed
Outline: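 Negative Z-scores can be read as non-binding. The Z-score is calculated within each array and then averaged across arrays of one protein sequence at different concentrations or buffers and across linkers. Arrays, 3228 in all, were curated from the Consortium for Functional Glycomics database and kept only where the protein sequence was available.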

CHI3L1 (Homo sapiens), P36222, sequence (P36222 whole entry): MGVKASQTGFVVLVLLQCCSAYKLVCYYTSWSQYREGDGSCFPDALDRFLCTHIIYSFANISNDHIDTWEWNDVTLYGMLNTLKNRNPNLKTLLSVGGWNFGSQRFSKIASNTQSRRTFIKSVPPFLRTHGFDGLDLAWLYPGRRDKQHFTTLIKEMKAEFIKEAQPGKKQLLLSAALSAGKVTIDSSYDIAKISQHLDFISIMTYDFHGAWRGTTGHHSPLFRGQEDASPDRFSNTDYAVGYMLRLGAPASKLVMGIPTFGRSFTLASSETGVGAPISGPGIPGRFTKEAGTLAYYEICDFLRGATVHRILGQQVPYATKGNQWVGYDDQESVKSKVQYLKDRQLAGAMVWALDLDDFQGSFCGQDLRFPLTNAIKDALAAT
Regenerating Gene IV (Homo sapiens), Q9BYZ8, sequence (Q9BYZ8 whole entry, looked up): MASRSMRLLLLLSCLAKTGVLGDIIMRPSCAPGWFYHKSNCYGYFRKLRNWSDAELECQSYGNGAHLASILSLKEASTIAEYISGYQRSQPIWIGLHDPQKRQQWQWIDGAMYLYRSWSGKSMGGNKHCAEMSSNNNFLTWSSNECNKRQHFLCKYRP
Aggrecan (Rattus norvegicus), NP_071526, sequence (chain, as listed by the source): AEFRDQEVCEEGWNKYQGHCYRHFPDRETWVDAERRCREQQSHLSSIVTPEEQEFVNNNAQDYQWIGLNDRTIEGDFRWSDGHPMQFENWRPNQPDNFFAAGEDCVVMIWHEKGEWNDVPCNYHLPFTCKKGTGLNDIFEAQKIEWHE

Row | Substance | glycan array binding signal (z-score)
1 | CHI3L1 (Homo sapiens), P36222 | -0.025
2 | Aggrecan (Rattus norvegicus), NP_071526 | -0.066
3 | Regenerating Gene IV (Homo sapiens), Q9BYZ8 | 6.89
